92 molecules from PubChem BioAssay AID463173 (ICCB-Longwood Screening Facility, Harvard Medical School, 2010) can be followed below.

About 4,300 (8.3%) of roughly 52,000 compounds were called active. This is one part of a sample in which actives are shown more often than they occur. Values without a mark were called inactive. No stated cut-off is given here; in the data, active means survival mostly below about 52% (no sharp cut-off); inactive means mostly above about 56%.

The experiment deals with DeltatarO mutant. Put plainly: S. aureus survival, RN4220 and DeltatarO strains – OD600, teichoic acid synthesis inhibitors, primary screen (AID 463173). The note with it: S. aureus RN4220 wild type/DeltatarO growth, OD600, 18 h, active compounds read low, screened at 18.75 µg/mL (by protocol).
As for `Cc1nn(CCC(=O)Nc2cccc(C#N)c2)c(C)c1S(=O)(=O)N1CCCCC1`, the survival was 88%.

For the molecule `COc1ccc(/C=C(\C#N)c2nc(-c3cc(Cl)ccc3OC)cs2)cc1`, the survival was 91%.

With `O=C(Nc1nnc(S(=O)(=O)N2CCCCCC2)s1)c1ccccc1Br`, the survival is 43% (active).

In the case of `CCc1c(C)c2ccc(O)c(CN3CCN(c4ccc(OC)cc4)CC3)c2oc1=O`, the survival was 55%.

On to `CN(C)CCNC(=O)C(=O)NCC(c1ccc2c(c1)OCO2)N1CCOCC1` (configuration not stated), for which the survival was 69%.

For `O=C1SC(Nc2ccc(Cl)cc2)C(=O)N1Cc1ccccc1` (configuration not stated), the survival is 107%.

For the molecule `O=c1oc2cc(Br)ccc2n1CO`, the survival is 105%.

With `COc1ccccc1/C=C(\C#N)C(=O)NCC1CCCO1` (configuration not stated), the survival is 129%.

For `COc1cc2c(cc1OC)C(COc1ccc3c(C)cc(=O)oc3c1)N(C(=O)c1ccc(C)c(C)c1)CC2` (configuration not stated), the survival is 74%.

Regarding `COc1cccc(CNC(=O)CN(c2ccc(C)cc2)S(=O)(=O)N(C)C)c1OC`, the survival was 94%.

As to `Cc1nnc2c3ccccc3nc(Nc3ccc(F)cc3Cl)n12`, the survival was 83%.

As for `CCn1c(=O)c(=O)n(CC)c2cc(N3CCCCC3)c(NC(=O)c3cccc(OC)c3)cc21`, the survival is 85%.

Consider `CCOC(=O)C1CCN(C(=O)c2ccc(-n3ccc4ccccc43)s2)CC1`, for which the survival was 72%.

As to `CCC(C)NC(=O)C1CCN(C(=O)c2ccc(-n3ccc4ccccc43)s2)CC1` (configuration not stated), the survival is 81%.

As for `CC(CCc1ccccc1)NC(=O)Cn1ncc2c3ccccc3n(Cc3ccccc3F)c2c1=O` (configuration not stated), the survival was 92%.

With `CCOc1ccc(-n2c(SCC(=O)N3CCOCC3)nc3c([nH]c4ccccc43)c2=O)cc1`, the survival is 0% (active).

Regarding `COc1cc(-c2nnc(SCC(=O)Nc3cccc(C#N)c3)o2)cc(OC)c1OC`, the survival was 110%.

On to `COc1ccc(N2CCN(C(=O)c3ccc4c(c3)N(Cc3cc(C)ccc3C)C(=O)c3ccccc3S4=O)CC2)cc1` (configuration not stated), for which the survival was 85%.

As for `CCCOc1ccc(-c2nonc2NC(=O)c2cc(OC)c(OC)c(OC)c2)cc1OCCC`, the survival was 84%.

In the case of `Cc1cc(C)cc(OC(=O)c2cc(-c3ccc4c(c3)OCCO4)on2)c1`, the survival was -2% (active).

As for `CCOc1ccc(N(C(=O)c2ccc(Cl)cc2)S(=O)(=O)c2ccc3c(c2)n(C)c(=O)n3C)cc1`, the survival was 37% (active).

With `Cc1ccc(C)c(N2CCN(C(=O)c3cc4c(=O)n(Cc5ccccc5)ccc4nc3C)CC2)c1`, the survival is 78%.

`CCCCNC(=O)CCC(=O)NNc1nc2ccccc2c2nc(-c3ccccc3)nn12`: the survival is 78%.

`CCOC(=O)C1(C)C=C(Nc2cccc(C(=O)O)c2)C(=O)N1c1ccccc1` (configuration not stated): the survival was 73%.

As to `Cc1ccc(C(=O)Nc2ccc3oc(-c4ccccc4C)nc3c2)cc1`, the survival is 65%.

With `Cc1cc(C)cc(NC(=O)c2cnn(-c3ccc(C)c(C)c3)c2C2CCNCC2)c1`, the survival was 78%.

For `Cc1ccc(S(=O)(=O)C2(C(=O)Nc3ccc(C)c(Cl)c3)CC2)cc1`, the survival is 21%.

Regarding `COc1ccc(NC(=O)N2CCc3c(sc4c3CCCC4)C2c2ccc(F)cc2)cc1` (configuration not stated), the survival was 101%.

In the case of `CC(=O)OC(COc1ccccc1)Cn1cnc2cc(C)c(C)cc21` (configuration not stated), the survival is 140%.

In the case of `CCCOC(=O)c1cccc(Nc2nc(CCC)cc(=O)[nH]2)c1`, the survival was 10% (active).

For the molecule `Cc1ccc(S(=O)(=O)c2cn(CC(=O)Nc3ccc(C)c(Cl)c3)c3ccc(C)cc3c2=O)cc1`, the survival was 96%.

As for `COc1ccc(NC(=O)c2cc3nc(-c4ccc(Cl)c(Cl)c4)cc(C(F)(F)F)n3n2)c(OC)c1`, the survival is 47% (active).

Turning to `Cc1nn(C(C)(C)C)c(OC(=O)c2cccc(F)c2)c1Sc1ccccc1`, the survival was 24% (active).

In the case of `CS(=O)(=O)c1ncc(Cl)c(C(=O)Nc2c(C(=O)c3ccc(Cl)cc3)oc3ccccc23)n1`, the survival was 109%.

`CCC(C)NC(=O)c1nn(-c2ccc(C)cc2)nc1CO` (configuration not stated): the survival is 94%.

Regarding `COc1ccc(OCc2ccc(-c3nc(C#N)c(NCc4ccccc4)o3)o2)cc1`, the survival is 78%.

With `CCc1ccc(Nc2ncnc3c2cnn3-c2cc(Cl)ccc2C)cc1`, the survival is 77%.

Consider `COc1ccc(CNC(=O)c2cc(-c3ccc(C)cc3)nc3n[nH]c(-c4ccc(Br)cc4)c23)cc1`, for which the survival is 74%.

As to `CC(=O)N1c2ccccc2C(C)(c2ccc(C)cc2)CC1(C)C` (configuration not stated), the survival is -4% (active).

For `CCOC(=O)c1scc(-c2ccccc2)c1S(=O)(=O)Nc1ccc(N(C)C)cc1`, the survival was 86%.

With `CCNC(=O)c1c(NC(=O)Cc2coc3ccc(CC)cc23)sc2c1CCCC2`, the survival is 79%.

With `CN(C)S(=O)(=O)c1ccc2c(c1)N(CC(=O)NCc1ccccc1)C(=O)C1CCCCN21` (configuration not stated), the survival is 67%.

`CN1/C(=C/C(=O)C2CCC2)Sc2ccccc21`: the survival is 56%.

For the molecule `Cc1cccc(OCC(=O)Nc2ccc(NC(=O)c3ccco3)cc2)c1`, the survival is 83%.

For the molecule `CCC(c1nnnn1CCc1ccccc1)N(Cc1ccco1)Cc1cc2cc(C)ccc2[nH]c1=O` (configuration not stated), the survival was 62%.

For `CCn1c(CNc2nc(-c3ccccc3)cs2)nnc1SCC(=O)c1ccc(OC)cc1`, the survival was 87%.

Take `COc1ccc(-c2nnc3n2N(C(C)=O)C(c2ccc(Cl)c(Cl)c2)=C(C(C)=O)S3)cc1`: the survival is 20% (active).

As to `CCc1c(C)sc2c1CCN(C(=O)Nc1cc(OC)c(OC)c(OC)c1)C2c1ccccc1` (configuration not stated), the survival is 25% (active).

For the molecule `COc1ccc(OC)c(NC(=O)CCn2cccn2)c1`, the survival is 47% (active).

In the case of `Cc1cc(SCCN2CCOCC2)nc2ccccc12`, the survival was 68%.

With `CCc1ccccc1NC(=O)c1c(NC(=O)c2ccccc2)sc2c1CCCC2`, the survival is 42% (active).

As for `Cc1cccc(NC(=O)c2sc3cccc(Cl)c3c2Cl)c1`, the survival is 11% (active).

For `Cc1ccc(S(=O)(=O)N2CCc3cc(C(=O)Nc4ccc(C(F)(F)F)cc4)ccc32)cc1`, the survival was 63%.

For `COc1cccc(C(=O)NC2CC(=O)N(c3ccc4c(c3)OCCO4)C2)c1OC` (configuration not stated), the survival is 107%.

As to `O=C(NCc1cccnc1)C(=O)NCC(c1cccnc1)N1CCN(c2ccccc2)CC1` (configuration not stated), the survival is 53%.

As to `CCCSc1nnc(NC(=O)c2cc(=O)c3ccccc3o2)s1`, the survival is 38% (active).

As for `CCS(=O)(=O)NCCc1csc2nc(-c3ccc(C)cc3)nn12`, the survival is 83%.

`O=[N+]([O-])c1cc(-c2nc(-c3ccco3)no2)ccc1NCc1ccccc1`: the survival was 47% (active).

Turning to `CCSc1nnc2c(n1)OC(c1cc(OC)c(OC)c(OC)c1)Nc1ccccc1-2` (configuration not stated), the survival was 61%.

Turning to `O=C(NCc1ccc2c(c1)CCN2C(=O)c1ccncc1)c1ccccc1F`, the survival was 117%.

Regarding `CCc1ccc(NC(=O)CC2C(=O)N(c3cccc(C)c3)C(=O)N2Cc2cccc(OC)c2)cc1` (configuration not stated), the survival was 92%.

On to `Cc1cccc(CNC(=O)CCCN2C(=O)CCn3nc(-c4cn(C)c5ccccc45)cc32)c1`, for which the survival is -5% (active).

For `Cc1ccccc1C(=O)Nc1nnc(S(=O)(=O)N(C)c2ccc(Cl)cc2)s1`, the survival is 30% (active).

For the molecule `O=C(CCn1nc(-c2ccccc2)c2ccccc2c1=O)Nc1ccccc1`, the survival is 69%.

With `O=c1c2sc3ccccc3c2n(Cc2cccc(C(F)(F)F)c2)c(=O)n1-c1ccccc1`, the survival is 73%.

Take `N#Cc1cc2cc3c(cc2nc1SCC(=O)N1CCN(c2ccc(F)cc2)CC1)OCCO3`: the survival was 67%.

For the molecule `CCc1ccccc1NC(=O)C1(C)Cc2ccccc2C(=O)O1` (configuration not stated), the survival was 97%.

Turning to `Cc1nn(C(=O)c2cccc([N+](=O)[O-])c2C)c(C)c1S(=O)(=O)N1CCOCC1`, the survival is 76%.

On to `Cc1ccc(-c2nc(CS(=O)(=O)CC(=O)N3CCN(c4cccc(C)c4C)CC3)c(C)o2)cc1`, for which the survival is 116%.

`C=CCn1c(SC)nc2c1c(=O)[nH]c(=O)n2C`: the survival is 94%.

Regarding `O=C(NC1C2CCCC1CN(C1CC1)C2)c1ccc(Cl)cc1` (configuration not stated), the survival is 84%.

`Cc1ccc(S(=O)(=O)NCCSc2nnnn2-c2ccccc2)cc1`: the survival was 71%.

In the case of `CCOc1ccc(-c2n[nH]c3c2C(c2ccccc2OC)N(c2ccc(Br)cc2)C3=O)cc1` (configuration not stated), the survival was 69%.

Consider `O=S(=O)(Nc1ccc(Cl)cc1)c1cccc(S(=O)(=O)c2ccc(Cl)c(Cl)c2)c1`, for which the survival is 37% (active).

On to `Cc1ccc(OCc2cc(=O)n3c4c(sc3n2)CCCC4)cc1C`, for which the survival is 82%.

For `Cc1ccc(Sc2c(C)nn(C(=O)COc3ccccc3Br)c2C)cc1`, the survival is 88%.

As for `Nc1nonc1-c1nc2ccccc2n1CC(=O)Nc1cccc(Cl)c1Cl`, the survival was 66%.

As to `COc1ccc(C(=O)Nc2nnc(S(=O)(=O)N(CC(C)C)c3ccccc3)s2)cc1`, the survival is 51%.

Turning to `COc1ccc(Nc2nc3ccc(Cl)cc3n3nnnc23)cc1OC`, the survival was 102%.

Take `CCOC(=O)c1cc2c(=O)n3ccccc3nc2n(C(C)C)c1=NC(=O)c1c(-c2c(F)cccc2Cl)noc1C`: the survival was 151%.

As for `Cc1ccc(S(=O)(=O)c2cn(C)c3cc(N4CCN(c5ccccc5)CC4)c(F)cc3c2=O)cc1`, the survival was 95%.

On to `O=C1CN(C(=O)c2ccc(S(=O)(=O)N3CCCCC3)cc2)C(c2ccc(F)cc2)c2cc(Br)ccc2N1` (configuration not stated), for which the survival was 77%.

Take `COc1cccc(C(=O)Nc2ccccc2C(=O)OCc2cc(=O)n3c4c(sc3n2)CCCC4)c1`: the survival is 57%.

As for `COc1cc(CSc2ncc(CO)n2Cc2ccc(C)cc2)cc(OC)c1`, the survival was 92%.

For the molecule `CCc1nnc(NC(=O)CSc2nc3c([nH]c4ccccc43)c(=O)n2-c2ccc(F)cc2)s1`, the survival was 84%.

As to `COc1ccccc1N1CCN(C(CNC(=O)C(=O)NCCN(C)C)c2cccnc2)CC1` (configuration not stated), the survival was 69%.

For the molecule `Cc1ccccc1CN1C(=O)C(O)(CC(=O)c2cccc(Br)c2)c2ccccc21` (configuration not stated), the survival is 71%.

For `COC(=O)c1nc(C(=O)OC)c(C(=O)OC)nc1C(=O)OC`, the survival is 95%.

In the case of `O=C(Nc1nnc(S(=O)(=O)N2CCCc3ccccc32)s1)c1ccccc1`, the survival was 27% (active).

As to `CCCCN(C)CC(O)Cn1cc(/C=C/C(=O)c2ccc(C)cc2)c2ccccc21` (configuration not stated), the survival is 6% (active).

As to `Nc1nonc1-c1nc2ccccc2n1CC(=O)Nc1ccc(F)cc1`, the survival was 169%.

Turning to `CC1CCCN(Cc2nc3c(c(=O)n(C)c(=O)n3C)n2Cc2ccc(Cl)cc2)C1` (configuration not stated), the survival is 90%.
